Assay [1] has as its target T1, Serine/threonine-protein kinase Sgk2 (Homo sapiens) (UniProt Q9HBY8).
T1 sequence (whole entry): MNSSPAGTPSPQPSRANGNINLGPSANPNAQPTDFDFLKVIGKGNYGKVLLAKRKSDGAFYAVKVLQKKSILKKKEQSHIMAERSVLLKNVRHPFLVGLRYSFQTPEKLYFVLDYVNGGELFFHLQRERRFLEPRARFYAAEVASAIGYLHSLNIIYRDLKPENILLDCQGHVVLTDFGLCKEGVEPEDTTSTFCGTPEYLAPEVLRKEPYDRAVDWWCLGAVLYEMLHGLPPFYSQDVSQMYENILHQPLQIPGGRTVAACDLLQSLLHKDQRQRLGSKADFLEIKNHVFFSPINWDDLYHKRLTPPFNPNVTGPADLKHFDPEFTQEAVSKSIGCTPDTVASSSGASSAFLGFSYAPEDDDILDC
The settings on record: at 10 µM.

Assay [2] has as its target T2, Serine/threonine-protein kinase Sgk3 (Homo sapiens) (UniProt Q96BR1).
T2 sequence (whole entry): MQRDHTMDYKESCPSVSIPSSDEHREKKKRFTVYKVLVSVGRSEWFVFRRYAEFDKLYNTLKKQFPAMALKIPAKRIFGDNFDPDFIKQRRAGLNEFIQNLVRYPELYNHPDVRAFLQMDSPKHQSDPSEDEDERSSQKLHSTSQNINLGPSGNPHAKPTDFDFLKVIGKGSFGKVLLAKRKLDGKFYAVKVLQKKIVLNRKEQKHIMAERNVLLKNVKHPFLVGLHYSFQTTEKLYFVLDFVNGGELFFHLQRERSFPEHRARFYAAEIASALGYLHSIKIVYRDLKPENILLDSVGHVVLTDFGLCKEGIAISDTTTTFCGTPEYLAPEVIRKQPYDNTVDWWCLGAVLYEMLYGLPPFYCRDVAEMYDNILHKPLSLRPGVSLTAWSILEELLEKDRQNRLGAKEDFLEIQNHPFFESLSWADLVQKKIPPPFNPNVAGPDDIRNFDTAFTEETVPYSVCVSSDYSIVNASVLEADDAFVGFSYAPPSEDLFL
Particulars: at 1 µM.

For assay [3], the target named is T2, Serine/threonine-protein kinase Sgk3 (Homo sapiens). Particulars: at 10 µM.
For assay [4], the target named is Serine/threonine-protein kinase SIK1 (Homo sapiens) (UniProt P57059). The settings on record: at 1 µM.
The target is the same in assay [5]. The settings on record: at 10 µM.
The target of assay [6] is SRSF protein kinase 1 (Homo sapiens) (UniProt Q96SB4). The settings on record: at 10 µM.

The values below come from ChEMBL document CHEMBL2218924, “A broad activity screen in support of a chemogenomic map for kinase signalling research and drug discovery” (Biochem J, 2013).

Serine/threonine-protein kinase SIK1 (Homo sapiens), sequence (P57059 whole entry): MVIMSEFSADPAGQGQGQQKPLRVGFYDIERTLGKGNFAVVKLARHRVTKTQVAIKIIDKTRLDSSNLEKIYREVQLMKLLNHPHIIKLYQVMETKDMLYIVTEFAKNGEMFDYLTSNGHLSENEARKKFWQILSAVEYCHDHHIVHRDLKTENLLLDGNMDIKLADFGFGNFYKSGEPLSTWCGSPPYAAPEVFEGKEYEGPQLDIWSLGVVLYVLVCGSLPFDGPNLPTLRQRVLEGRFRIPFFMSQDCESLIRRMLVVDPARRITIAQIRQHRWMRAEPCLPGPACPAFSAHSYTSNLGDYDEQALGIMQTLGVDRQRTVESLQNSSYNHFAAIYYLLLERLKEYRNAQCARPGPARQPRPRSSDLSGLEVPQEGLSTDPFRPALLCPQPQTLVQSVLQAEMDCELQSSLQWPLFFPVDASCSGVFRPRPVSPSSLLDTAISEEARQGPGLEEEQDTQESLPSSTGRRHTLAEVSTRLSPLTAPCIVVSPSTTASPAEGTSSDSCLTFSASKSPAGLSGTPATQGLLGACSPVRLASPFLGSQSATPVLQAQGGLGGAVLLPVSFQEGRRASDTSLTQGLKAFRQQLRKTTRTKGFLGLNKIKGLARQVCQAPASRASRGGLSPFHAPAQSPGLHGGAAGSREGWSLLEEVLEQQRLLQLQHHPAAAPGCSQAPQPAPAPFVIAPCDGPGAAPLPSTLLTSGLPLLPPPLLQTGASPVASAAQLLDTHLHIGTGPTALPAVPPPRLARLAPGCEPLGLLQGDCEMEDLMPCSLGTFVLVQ
SRSF protein kinase 1 (Homo sapiens), sequence (Q96SB4 whole entry): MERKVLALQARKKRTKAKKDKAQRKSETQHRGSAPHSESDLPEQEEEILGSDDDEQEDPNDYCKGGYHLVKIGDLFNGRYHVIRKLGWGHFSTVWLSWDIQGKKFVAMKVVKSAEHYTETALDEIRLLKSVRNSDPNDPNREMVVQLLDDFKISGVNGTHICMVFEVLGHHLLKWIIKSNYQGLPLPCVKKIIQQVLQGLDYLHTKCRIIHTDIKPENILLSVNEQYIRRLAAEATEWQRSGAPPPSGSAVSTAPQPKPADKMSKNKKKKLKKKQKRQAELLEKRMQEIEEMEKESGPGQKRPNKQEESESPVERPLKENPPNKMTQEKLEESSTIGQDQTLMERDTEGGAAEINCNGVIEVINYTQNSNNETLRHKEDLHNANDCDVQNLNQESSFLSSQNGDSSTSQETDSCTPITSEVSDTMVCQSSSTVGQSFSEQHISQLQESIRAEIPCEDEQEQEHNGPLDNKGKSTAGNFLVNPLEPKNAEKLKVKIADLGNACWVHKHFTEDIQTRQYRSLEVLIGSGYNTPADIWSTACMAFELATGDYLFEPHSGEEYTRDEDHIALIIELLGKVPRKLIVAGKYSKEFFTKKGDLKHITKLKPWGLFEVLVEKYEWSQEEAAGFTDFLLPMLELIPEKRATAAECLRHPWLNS

Turning to `COc1ccc2c(c1)/C(=C/c1cnc[nH]1)C(=O)N2`, the residual activity in assay [1] came to 32%; in assay [2], 100%; in assay [3], 53%; in assay [4], 145%; in assay [5], 48%; in assay [6], 98%.

Turning to `Nc1ncnc2c1cnn2-c1ccccc1`, the residual activity in assay [2] came out at 94%.

In the case of `CCN(CC)CCNC(=O)c1c(C)[nH]c(/C=C2\C(=O)Nc3ccc(Cl)cc32)c1C`, in assay [2], the residual activity stood at 115%.

Broadly, the residual activity is the signal under treatment as a percentage of the control signal.
